Measured values reported in PubChem BioAssay AID1159580 (chemical genetic matrix, 2015).
Where “and” joins values, the source holds several entries; their conditions need not be identical. Equal entries are not always repeated. Hit rate of the full screen: of about 5,500 compounds, about 2,000 (36%) were called active. Another 18% or so got no clear call; they are omitted. Cut-off read from the data, not from the text of the source: active = normalized growth mostly below about 0.91 (no sharp cut-off); inconclusive = no clear call, values can overlap the other calls; inactive = mostly above about 0.92. The list shows a part of the results.

Assay: chemical genetic growth profiling, strain panel (AID 1159580);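 note: tested at 20 µM; growth read once vehicle control cultures reached saturation at 30 °C; 1 = growth at the plate median or of vehicle wells; lower values mean less growth of the strain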
Conditions: S. cerevisiae deletion strains, growth OD

Measured: normalized growth

NCC(=O)CCC(=O)O
inactive: locus YAL013W, strain DEP1, hits give low values 1.01 | locus YAL021C, strain ccr4, hits give low values 1 | locus YAL026C, strain drs2, hits give low values 1.01 | locus YAL030W, strain snc1, hits give low values 0.99 | locus YBL061C, strain skt5, hits give low values 0.979 | locus YBR009C, strain hhf1, hits give low values 1.03 | locus YBR021W, strain FUR4, hits give low values 1.04 | locus YBR023C, strain chs3, hits give low values 0.995 | locus YBR171W, strain sec66, hits give low values 0.962 | locus YBR229C, strain ROT2, hits give low values 1.02 | locus YBR231C, strain swc5, hits give low values 0.968 | locus YBR279W, strain paf1, hits give low values 0.997 | locus YCL011C, strain gbp2, hits give low values 1 | locus YCL016C, strain dcc1, hits give low values 0.998 | locus YCL029C, strain bik1, hits give low values 0.995 | locus YCL061C, strain MRC1, hits give low values 0.983 | locus YCL069W, strain vba3, hits give low values 0.989 | locus YCR088W, strain abp1, hits give low values 0.987 | locus YDL005C, strain med2, hits give low values 0.96 | locus YDL035C, strain GPR1, hits give low values 1.02 | locus YDL040C, strain nat1, hits give low values 0.979 | locus YDL074C, strain BRE1, hits give low values 1.02 | locus YDL101C, strain DUN1, hits give low values 1.01 | locus YDL134C, strain PPH21, hits give low values 1.01 | locus YDL185W, strain tfp1, hits give low values 0.994 | locus YDL192W, strain arf1, hits give low values 0.992 | locus YDR001C, strain nth1, hits give low values 0.997 | locus YDR069C, strain doa4, hits give low values 0.979 | locus YDR101C, strain arx1, hits give low values 0.988 | locus YDR137W, strain rgp1, hits give low values 0.979 | locus YDR150W, strain NUM1, hits give low values 1.02 | locus YDR159W, strain sac3, hits give low values 1 | locus YDR162C, strain NBP2, hits give low values 1.01 | locus YDR195W, strain ref2 0.945 | locus YDR297W, strain sur2, hits give low values 0.99 | locus YDR318W, strain mcm21, hits give low values 0.978 | locus YDR334W, strain swr1, hits give low values 0.984 | locus YDR335W, strain msn5, hits give low values 0.995 | locus YDR388W, hits give low values 0.986 | locus YDR392W, strain spt3, hits give low values 1.05 | locus YDR502C, strain sam2, hits give low values 0.995 | locus YEL003W, strain gim4, hits give low values 0.992 | locus YEL037C, strain rad23, hits give low values 0.979 | locus YEL061C, strain CIN8 (second series), hits give low values 0.99 | locus YEL061C, strain CIN8, hits give low values 1.01 | locus YER015W, strain faa2, hits give low values 0.996 | locus YER016W, strain bim1, hits give low values 1.01 | locus YER110C, hits give low values 0.991 | locus YER111C, strain swi4, hits give low values 0.972 | locus YER155C, strain BEM2 (second series), hits give low values 0.955 | locus YER155C, strain BEM2, hits give low values 1.01 | locus YER167W, strain BCK2, hits give low values 1.01 | locus YFR010W, strain ubp6, hits give low values 0.973 | locus YGL078C, strain dbp3, hits give low values 0.99 | locus YGL086W, strain mad1, hits give low values 1 | locus YGL167C, strain pmr1, hits give low values 0.974 | locus YGL173C, strain kem1, hits give low values 0.971 | locus YGL227W, strain vid30, hits give low values 0.988 | locus YGL240W, strain doc1, hits give low values 0.965 | locus YGL248W, strain PDE1, hits give low values 1.01 | locus YGL253W, strain hxk2, hits give low values 1.01 | locus YGR078C, strain PAC10, hits give low values 1.02 | locus YGR135W, strain pre9, hits give low values 0.982 | locus YGR229C, strain SMI1, hits give low values 1.02 | locus YGR252W, strain gcn5, hits give low values 0.975 | locus YHR013C, strain ard1, hits give low values 0.964 | locus YHR027C, strain rpn1, hits give low values 1 | locus YHR030C, strain SLT2, hits give low values 1.01 and 1.03 | locus YHR079C, strain IRE1 (second series), hits give low values 0.982 | locus YHR079C, strain IRE1, hits give low values 1.03 | locus YHR094C, strain hxt1, hits give low values 0.99 | locus YHR129C, strain ARP1, hits give low values 1.01 | locus YHR142W, strain chs7, hits give low values 0.981 | locus YHR200W, strain rpn10, hits give low values 0.99 | locus YIL066C, strain RNR3, hits give low values 1.02 | locus YIL073C, strain SPO22, hits give low values 1.01 | locus YIL125W, strain kgd1, hits give low values 0.997 | locus YIR030C, strain dcg1, hits give low values 0.994 | locus YJL092W, strain hpr5, hits give low values 0.969 | locus YJL095W, strain BCK1 (second series), hits give low values 0.984 | locus YJL095W, strain BCK1, hits give low values 1.01 and 1.03 | locus YJL115W, strain asf1, hits give low values 0.967 | locus YJL129C, strain trk1, hits give low values 0.98 | locus YJL134W, strain LCB3, hits give low values 1.01 | locus YJL154C, strain vps35, hits give low values 0.979 | locus YJL164C, strain tpk1, hits give low values 1 | locus YJL166W, strain qcr8, hits give low values 0.924 | locus YJL168C, strain set2, hits give low values 0.984 | locus YJL187C, strain SWE1 (second series), hits give low values 1.01 | locus YJL187C, strain SWE1, hits give low values 0.982 | locus YJR043C, strain POL32, hits give low values 1.01 | locus YJR066W, strain TOR1, hits give low values 0.986
